The results in this text go back to PubChem BioAssay AID1851 (National Center for Advancing Translational Sciences (NCATS), 2009).

Where “and” joins values, the source holds several entries; their conditions need not be identical. Identical values can stand only once. In all, about 16,000 compounds went through this assay and about 5,700 (36%) were called active. Another 24% or so got no clear call; they are omitted. Calls follow the shape of the dose curve; as a rule, active = well fitted curve in the direction sought with a large enough effect; inconclusive = small, poorly fitted or top-dose-only effect, or effect the other way; inactive = no such curve, though single readings can be large or run the other way. Some of the results follow.
% is scaled to controls: 0 for no effect and ±100 for the full control effect.

Cytochrome P450 1A2 (Homo sapiens), sequence (P05177 whole entry, looked up): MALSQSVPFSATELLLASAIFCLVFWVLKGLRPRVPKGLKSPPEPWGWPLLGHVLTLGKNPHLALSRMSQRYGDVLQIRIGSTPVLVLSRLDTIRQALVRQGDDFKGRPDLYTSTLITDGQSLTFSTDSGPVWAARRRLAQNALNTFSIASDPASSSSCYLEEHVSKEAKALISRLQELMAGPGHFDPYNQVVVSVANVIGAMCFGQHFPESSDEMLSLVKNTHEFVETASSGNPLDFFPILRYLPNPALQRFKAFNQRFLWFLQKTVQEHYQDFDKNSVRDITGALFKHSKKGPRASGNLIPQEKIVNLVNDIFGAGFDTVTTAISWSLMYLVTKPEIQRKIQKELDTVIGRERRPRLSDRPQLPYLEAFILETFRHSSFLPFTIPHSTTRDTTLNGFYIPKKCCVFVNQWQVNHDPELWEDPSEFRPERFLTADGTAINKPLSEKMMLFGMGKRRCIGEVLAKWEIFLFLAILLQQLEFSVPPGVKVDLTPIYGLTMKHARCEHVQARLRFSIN

The experiment addresses Cytochrome P450 1A2 (Homo sapiens) (UniProt P05177). Briefly: Cytochrome panel assay with activity outcomes. The following applies: recombinant CYP, pro-luciferin dealkylation, luminescence, p450-cyp1a2; series mostly up to 57.1 µM.
On to `O=C(O)[C@H]1CC=CC[C@@H]1C(=O)Nc1cccc(O)c1`, for which the activity, negative = inhibition was -18.8% [at 11.4 µM] (inactive). Take `COc1ccc(COC(=O)N/N=C2/C[C@@H](O)[C@@H](O)[C@@H]3[C@@H]4C(=O)N(C(C)(C)C)C(=O)[C@H]4CC[C@H]23)cc1`: the activity, negative = inhibition is -10.2% [at 11.4 µM] (inactive). As usually defined, the AC50 is the concentration giving half of the maximal activity seen. Take `O=[N+]([O-])/C=C\c1cc2ccccc2[nH]1`: the AC50 was 1.26 µM (active). Same read-out and setting: for `CC1CN(C(=O)COc2ncnc3ccccc23)CC(C)O1` (stereo not given) the value was “inactive”; for `COCC(=O)N1CCC[C@@]2(CCN(c3ncccn3)C2)C1`, “inactive”. For `Cc1nnc(-c2cnn(-c3ccccc3)c2N)n1Cc1ccc(F)cc1`, the AC50 entry is “inactive”. With `Cc1nc2cnc(N3CCN(C)CC3)nc2n(CCc2ccccc2)c1=O`, the AC50 was 10 µM (active). In the case of `O=C(Nc1cccc(F)c1)/C(=C\c1ccco1)NC(=O)c1cccs1`, the AC50 was 4.47 µM (active). `O=C(c1cc(C(F)(F)F)cc(C(F)(F)F)c1)N1CCC2(CC1)CCN(c1ccccn1)CC2`: the AC50 result is “inactive”.

As for `CC1(C)CC(=O)c2cnc(N)nc2C1`, the AC50 entry is “inactive”. Same read-out and setting: for `CCOC(=O)c1c(-c2ccccc2)nc2c(C)cccn12` the value was 0.708 µM (active); for `O=C(c1ccncc1)N1CCC2(CCCN(Cc3ccccc3)C2)CC1`, “inactive”. In the case of `CC(C)NC(=O)N1CCCC2(CCN(C(=O)c3cc(C(F)(F)F)cc(C(F)(F)F)c3)CC2)C1`, the AC50 result is “inactive”. In the case of `CC[C@@H](c1ccccc1)n1c(=O)n2n(c1=O)[C@H]1[C@H](O)[C@H]3O[C@@H]3/C(=N/OC/C=C(\C)CCC=C(C)C)[C@@H]1CC2`, the activity, negative = inhibition is -18.9% [at 11.4 µM] (inactive). As for `Cc1ncc(CO)c(CO)c1O`, the AC50 entry is “inactive”. On to `COCC(=O)N1CCC2(CC1)CCN(C(=O)Nc1cccc(C#N)c1)CC2`, for which the AC50 result is “inactive”. The same measure, in the same setting: for `Cc1cc(N2CCOCC2)ccc1/C=C1\SC(=O)N(C(C)C)C1=O` the value was 14.1 µM (active); for `c1csc(CNc2nc(-c3ccc4c(c3)OCO4)nc3ccccc23)c1`, 0.794 µM (active).

As for `COc1ncc2nc(-c3ccccc3)c(=O)n(C)c2n1`, the AC50 was 1.58 µM (active). `CC(=O)Nc1ccc2c(c1)OCCO2`: the AC50 is 10 µM (active). Consider `O=C(c1ccco1)N1CCC2(CCN(Cc3nccs3)CC2)CC1`, for which the AC50 result is “inactive”. For the molecule `Cc1nn(C)cc1C(C(=O)NC1CCCCC1)N(C(=O)Cc1cccs1)c1ccc(C(C)C)cc1` (stereo not given), the AC50 entry was “inactive”. Turning to `CN1[C@@H]2CC[C@H]1CC(OC(=O)c1c[nH]c3ccccc13)C2` (stereo not given in full), the AC50 entry was “inactive”. Same read-out and setting: in the case of `O=C1OC2CC3CC1CC(O)(C3)C2` (stereo not given) it was “inactive”; in that of `CN1c2ccccc2C(C)(C)C12C=Nc1c(cc(N3CCOCC3)c3ccccc13)O2` (stereo not given), “inactive”; in that of `FC(F)(F)c1cccc(NC(=S)Nc2cccc(Cl)c2)c1`, 5.01 µM (active).

As for `O=C(O)c1ccc2c3c1cccc3c(=O)n1c3ccccc3nc21`, the AC50 was 15.8 µM (active). For the molecule `O=C(N/N=C/c1ccc([N+](=O)[O-])s1)c1ccccc1Br`, the AC50 is 15.8 µM (active). Regarding `O=S(=O)(Cc1cc(Oc2ccccc2)nc(-c2ccccc2)n1)c1ccccc1`, the AC50 was 0.708 µM (active).

In the case of `COCCCNC(=O)/C=C/c1ccc(Cl)cc1`, the AC50 was 7.08 µM (active).

For `O=c1[nH]c(=O)n(Cc2ccco2)c2c1C(C(F)(F)F)(C(F)(F)F)N=C(CCC1CCCCC1)N2`, the AC50 result is “inactive”.

For `CC(C)Sc1cc(N2CCCC2)nc(-c2ccc(F)cc2)n1`, the AC50 was 0.631 µM (active). Regarding `CCCn1c(=O)c2[nH]c(-c3ccc(OCC(=O)NCCN)cc3)nc2n(CCC)c1=O`, the AC50 result was “inactive”. For the molecule `COc1cc(-c2nc3ccccn3c2/N=C/c2ccccc2)ccc1O`, the concentration at half-maximal activity (AC50) is 3.16 µM (active). Still for that read-out and setting: in the case of `O=C(Cc1cccs1)N1CCC(c2nc3c(nnn3Cc3ccccc3Cl)c(=O)[nH]2)CC1` it was 6.31 µM (active); in that of `CCCN1C2=NCCCN2c2ccccc21`, “inactive”.

Regarding `Cc1cc(Cl)ccc1OCC(=O)NCc1ccncc1`, the AC50 was 1.12 µM (active). In the case of `CC1=NS(=O)(=O)c2cc(Cl)ccc2N1`, the AC50 is 3.16 µM (active) and 2 µM (active). Take `COc1cc(CNCc2ccccn2)ccc1OCc1ccc(Cl)cc1Cl`: the AC50 is 0.316 µM (active). On to `CC(=O)NCCNc1nc(-c2ccc(C(=O)N(C)C)cc2)nc2ccccc12`, for which the AC50 entry was “inactive”.

Consider `O=C(OC(C(=O)NC1CCCC1)c1ccncc1)C1=Cc2ccccc2OC1` (stereo not given), for which the AC50 is 11.2 µM (active). `COCC(=O)N1CCC2(CCCN(c3ccncc3)C2)CC1`: the AC50 result was “inactive”. On to `CN(C)CC(C)(C)CN1c2ccccc2Sc2ccccc21`, for which the activity, negative = inhibition was -17.7% [at 11.4 µM] (inactive). Take `Cc1ccccc1OC1C(=O)N(Cc2ccc3c(c2)OCO3)C1c1sccc1C` (stereo not given): the AC50 is 3.16 µM (active). `COc1cc(C2C(C#N)=C(N)N(Nc3ccccc3)C3=C2C(=O)CC(C)(C)C3)ccc1OCc1ccccc1` (stereo not given): the AC50 entry was “inactive”. Consider `Cc1ccc(CCN2CC(C(=O)NCCCN(C)Cc3ccccc3)CC2=O)cc1` (stereo not given), for which the AC50 entry is “inactive”. As for `CC(=O)c1cccc(NC=C2C(=O)OC3(CCCCC3)OC2=O)c1`, the AC50 is 3.55 µM (active).

Take `CN(C)c1ncc2nc(CCc3ccccc3)c(=O)n(Cc3cccs3)c2n1`: the AC50 is 1.58 µM (active). On to `C[C@H](NC(=O)c1ccc(Cl)c(Cl)c1)c1ccc(-c2ccccc2)cc1`, for which the AC50 was 0.631 µM (active). Take `CC1=NNC(=O)C1CCC(=O)N/N=C\c1ccccc1[N+](=O)[O-]` (stereo not given): the AC50 result was “inactive”. For `COc1ccc2[nH]cc(CCNc3ccnc(-c4ccoc4)n3)c2c1`, the AC50 was 0.501 µM (active). For the molecule `CCCn1nnnc1-c1cc(Cl)cc(Cl)c1`, the AC50 is 2.82 µM (active). Take `CCS(=O)(=O)N1CCC(C(=O)NCc2ccc(F)cc2Cl)CC1`: the AC50 result is “inactive”. Consider `COc1ccccc1-c1cncnc1NCCNC(C)=O`, for which the AC50 result is “inactive”. As for `O=C(CSc1nnc(CNc2ccccc2)o1)N1CCCc2ccccc21`, the AC50 is 12.6 µM (active). Regarding `O=C(O)CCC(=O)N1CCc2cc(S(=O)(=O)NCc3cccs3)ccc21`, the AC50 result was “inactive”. On to `COCC(=O)N1CCC2(CCCN(C(=O)Nc3ccc(OC)cc3)C2)CC1`, for which the AC50 entry is “inactive”. Regarding `CN1CCN(NC(=O)CN2C(=O)/C(=C/c3c(Cl)cccc3Cl)SC2=S)CC1`, the AC50 result was “inactive”.

Turning to `Cc1c(NC(=O)C(Sc2ccccc2)c2ccccc2)cccc1[N+](=O)[O-]` (stereo not given), the AC50 entry was “inactive”. For `CC(C)N(CC(=O)O)CC(=O)O`, the activity, negative = inhibition is -20.9% [at 11.4 µM] (inactive). With `COc1cccc(-c2ccc3ncnc(NCc4ccc(OC)cc4OC)c3c2)c1`, the AC50 is 2.51 µM (active). Regarding `c1ccc(-c2nccc(-c3ccc(-n4cnc5ccccc54)cc3)n2)nc1`, the AC50 is 10 µM (active). In the case of `CCOC(=O)CNc1c(-c2ccccc2)nc2ccc(Cl)cn12`, the AC50 is 1.58 µM (active). Turning to `COc1ccc2nc(N)sc2c1`, the AC50 is 12.6 µM (active). As to `C=CCSc1nc2ccccc2c(=O)n1Cc1ccco1`, the AC50 was 0.0251 µM (active). Turning to `CCC(=O)Nc1ccccc1C(=O)OCC(=O)c1ccccc1`, the AC50 is 5.62 µM (active). Still for that read-out and setting: for `C[n+]1cccc(CNC(=O)/C=N/O)c1` the value was “inactive”. With `COCC(=O)N1CCC[C@@]2(CCN(C(=O)Nc3ccc(OC)cc3)C2)C1`, the AC50 result is “inactive”. As to `COC(=O)N1CCC2(CC1)CN(C(=O)Nc1ccc(OC)cc1)C2`, the AC50 entry was “inactive”. The same measure, in the same setting: in the case of `COc1ccc(NC(=O)N2CC3(CCN(C(=O)c4cnccn4)CC3)C2)cc1` it was “inactive”; in that of `Oc1ccc([C@@H]2CNCCc3c2cc(O)c(O)c3Cl)cc1`, “inactive”; in that of `COc1ccc(NC(=O)CN2c3cccc4cccc(c34)S2(=O)=O)cc1`, 3.16 µM (active).

On to `CCOC(=O)Cc1csc(NC(=O)c2sc3nc4ccc(CC)cc4cc3c2N)n1`, for which the AC50 result was “inactive”.

`Nc1nc(N)[n+]([O-])c(N)c1NCO`: the activity, negative = inhibition was -6.17% [at 11.4 µM] (inactive). For the molecule `Oc1cccc(-c2nc3c4c(ncn3n2)-c2ccccc2CC42CCCC2)c1`, the AC50 is 10 µM (active). Regarding `CN1CCC[C@@H]1CCO[C@](C)(c1ccccc1)c1ccc(Cl)cc1`, the AC50 entry is “inactive”. `O=C1OCCC1Sc1nnnn1-c1ccccc1` (stereo not given): the AC50 entry is “inactive”. `N=C(N)SCCc1cnc[nH]1`: the AC50 entry is “inactive”. As for `COCCn1c(=O)c(-c2ccccc2)nc2cnc(Oc3ccccc3)nc21`, the AC50 was 1.58 µM (active). On to `CC(C)NC(=O)CSc1nnc(C2CC2)n1-c1ccccc1`, for which the AC50 result was “inactive”.

For `CCCOc1ccccc1-c1nc2n[nH]nc2c(=O)[nH]1`, the AC50 is 3.98 µM (active). Regarding `CCCCCCCCN1C(=O)N(C)C(N(O)C(=O)NC)C1(C)C` (stereo not given), the AC50 result was “inactive”. As for `CCOC(=O)C1=NNC2(c3ccc(Cl)cc3)C(=O)N(c3cc(C)cc(C)c3)C(=O)C12` (stereo not given), the AC50 result was “inactive”. Consider `CC(=O)N1CCC2(CCCN(c3ccccc3)C2)CC1`, for which the AC50 result was “inactive”.

Turning to `CCc1ccc(N(C(=O)c2snc(C(N)=O)c2N)C(C(=O)NCCC(C)C)c2c[nH]c3ccccc23)cc1` (stereo not given), the AC50 result was “inactive”. On the same count and under the same terms, in the case of `Cc1cccc(CNc2cc(-c3ccccc3Cl)ncn2)c1` it was 3.16 µM (active); in that of `O=C(O)c1cc(=O)c2c(OCC(O)COc3cccc4oc(C(=O)O)cc(=O)c34)cccc2o1`, “inactive”. For `NS(=O)(=O)c1cc(C(=O)O)cc(N2CCCC2)c1Oc1ccccc1`, the AC50 result is “inactive”. With `COc1cc2c(cc1OC)C(C(=O)Nc1ccc3c(c1)OCCO3)C(c1cccnc1)N(C)C2=O` (stereo not given), the AC50 result is “inactive”. As for `COc1ccc(C2CC(=O)CC(=O)C2n2cncn2)cc1` (stereo not given), the AC50 result was “inactive”. For `Cc1noc(C)c1C(=O)N1CCC2(CCCN(Cc3ccc(C#N)cc3)C2)CC1`, the AC50 entry is “inactive”.

With `O=C(Nc1nnc(C2CC2)s1)C1Cc2ccccc2CN1S(=O)(=O)c1ccccc1F` (stereo not given), the AC50 was 12.6 µM (active). As for `CO[C@@H]1COC(=O)CC=C[C@@H](C)[C@@H]2C=C[C@@H](O)[C@@H](COC(=O)C/C=C\[C@H]1C)O2`, the activity, negative = inhibition is -5.43% [at 11.4 µM] (inactive). For the molecule `CCOC(=O)/C(C#N)=C1/C=CN(C)C=N1`, the AC50 entry was “inactive”. As to `COc1ccc2c(c1OC)C(=O)OC2[C@H]1c2c(cc3c(c2OC)OCO3)CCN1C` (stereo not given in full), the AC50 entry was “inactive”. For the molecule `O=[N+]([O-])/C=C/c1cn(Cc2ccccc2)c2ccccc12`, the AC50 was 3.55 µM (active). Regarding `C[C@@](N)(Cc1c[nH]c2ccccc12)C(=O)O`, the activity, negative = inhibition is -11.5% [at 11.4 µM] (inactive). Regarding `Cc1nc2cnc(N(C)C)nc2n(-c2ccccc2)c1=O`, the AC50 was 2 µM (active). Still for that read-out and setting: for `CC(O)(P(=O)(O)O)P(=O)(O)O` the value was “inactive”; for `Cc1ccc(C)c(Nc2nc3nonc3nc2N2CCOCC2)c1`, 5.01 µM (active).
